ANO1 block: blocks the mouse calcium-activated chloride channel TMEM16A; HEK293 TMEM16A/YFP iodide influx fluorescence, ionomycin; normalized B-score (activity score, 25-100; higher = stronger inhibition) at 10 µM; 310,000 tested, 1.2% active; AID 588511;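 active = ratio plate-corrected score three or more library SD toward inhibition, starting fluorescence score within five deviations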;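 also: score derived from kinetic fluorescence span divided by baseline fluorescence per well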
CHT allo act: human CHT allosteric activation; Q9GZV3; CHT-expressing cells, membrane potential dye, choline EC20; active compounds read high; LV-AA mutant CHT in HEK293 cells; B-score at 10 µM; 310,000 tested, 0.49% active; AID 488977;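 active = initial fluorescence not abnormally high and integrated response B-score, plate-corrected, over 3 SD above library mean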
Target sequence (Q9GZV3 whole entry, looked up): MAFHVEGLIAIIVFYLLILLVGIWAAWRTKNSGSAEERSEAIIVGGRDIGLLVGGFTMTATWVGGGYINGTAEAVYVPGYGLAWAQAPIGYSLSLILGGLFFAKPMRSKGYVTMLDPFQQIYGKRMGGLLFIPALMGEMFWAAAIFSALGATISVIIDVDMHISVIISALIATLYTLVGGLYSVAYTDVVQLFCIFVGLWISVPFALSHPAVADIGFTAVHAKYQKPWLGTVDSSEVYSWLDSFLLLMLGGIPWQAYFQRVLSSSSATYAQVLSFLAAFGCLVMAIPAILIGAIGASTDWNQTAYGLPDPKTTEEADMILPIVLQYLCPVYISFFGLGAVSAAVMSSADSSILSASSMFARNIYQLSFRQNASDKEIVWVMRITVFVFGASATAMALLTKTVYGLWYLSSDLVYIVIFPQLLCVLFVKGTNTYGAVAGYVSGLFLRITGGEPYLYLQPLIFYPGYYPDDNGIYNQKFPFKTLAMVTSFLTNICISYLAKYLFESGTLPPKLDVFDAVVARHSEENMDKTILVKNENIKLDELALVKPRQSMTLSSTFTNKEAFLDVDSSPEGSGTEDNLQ
TMEM16A act: activators or potentiators of mouse TMEM16A chloride channel. AID 623877. HEK293 TMEM16A/YFP-H148Q/I152L, iodide quench fluorescence; active compounds read low. B-score at 10 µM. 340,000 tested, 0.3% active;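 active = fluorescence-ratio B-score plate-corrected deviation score at least 3 library SD below zero, with starting fluorescence score within 5 deviations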;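 also: channel opened by trigger with iodide after compound preincubation; score built on the fluorescence ratio of max minus min over baseline; more negative score means more quench and so TMEM16A activation or potentiation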
CHT block: inhibits the human high affinity choline transporter. Q9GZV3. 310,000 tested, 0.86% active. B-score at 10 µM. CHT-expressing cells, membrane potential dye, choline response; active compounds read low. AID 488975;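 active = B-score over 3 SD under the library average, and starting fluorescence ratio not unusually high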;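 also: choline stimulus applied at its EC90 after an EC20 pre-addition; B-score computed on integrated fluorescence ratio after choline addition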
The depositor's hits bear a star; i = inactive; x = no result shown. Rows were chosen to be rich in hits. Some 2.4% of all compounds tested hit in one or more screens of this group.

SMILES | ANO1 block | CHT allo act | TMEM16A act | CHT block
N#CC12C(=O)NC(=O)C1(C#N)C21CCCC1 (stereo not given) | x | x | i | x
CC(=O)Oc1cc2c(C(=O)NCc3ccncc3)c(C)oc2c2ccccc12 | i | i | -21* | i
CC(NCC(=O)Nc1cc(S(=O)(=O)N2CCCCCC2)ccc1Cl)c1ccccc1 (stereo not given) | 100* | i | i | i
C#CCOCCOCCOCCNc1nc(N2CCN(C(=O)CCCCCCCCCCNC(=O)[C@@H](CCC(=O)O)n3cc(CCCCCN)nn3)CC2)nc(N2CCN(C(=O)CCCCCCCCCCNC(=O)[C@H](CCCCN)n3cc(C[C@@H](C)CC)nn3)CC2)n1 | 100* | i | -5.7* | i
Cc1ccc(OCCN(C)C(=O)c2cc(COc3ccc(F)cc3F)on2)cc1 | i | i | i | i
Cc1ccccc1-n1c(SCc2c(C)noc2C)nnc1-c1cccnc1 | i | i | -5.2* | i
CN(Cc1cccs1)C(=O)c1ccc(Cl)c(S(=O)(=O)N2CCCCCC2)c1 | x | x | i | x
O=C(NNc1ccc([N+](=O)[O-])cc1)c1ccco1 | i | i | i | i
O=C1OCCC1=Cc1ccccc1 | x | x | i | x
CCCCSc1nc(C)cc(SCC(=O)N/N=C/c2cccc(OC)c2O)n1 | 100* | i | i | i
Cc1cc(C)cc(NC(=O)CSCc2nc3c(nnn3Cc3ccc(F)cc3)c(=O)[nH]2)c1 | 25* | i | i | i
CCN1CCCC1CNC(=O)C1CCN(Cc2nc(-c3cccc(Br)c3)oc2C)CC1 (stereo not given) | i | 8.3* | i | i
COc1cc(NC(=O)CCc2nnc3ccc(N4CCC5(CC4)OCCO5)nn23)cc(OC)c1 | i | i | i | i
CC(C)NC(=O)Nc1ccc2c(c1)C(=O)N([C@H](C)CO)C[C@@H](C)[C@@H](CN(C)C(=O)NC1CCCCC1)O2 | x | x | i | x
CCCCCCSc1ccc([C@H]2N[C@@](C)(C(=O)OC)[C@H]3C(=O)N(C)C(=O)[C@@H]23)cc1 | 100* | i | i | i
COc1ccc(NS(=O)(=O)c2ccc(NC(=S)NC(=O)C(C)C)cc2)cc1 | 25* | i | i | i
CCCN(CCC)C(=O)Cn1c(=O)c2ccccc2n2c(=S)sc(-c3ccccc3C)c12 | i | i | -7.6* | i
COc1ccc(C)cc1Nc1n[n+](-c2ccccc2)c(-c2c(OC)ccc3ccccc23)s1 | 100* | i | i | i
Cc1ccc(Oc2ccc(-c3nc(N)nc(N)n3)cc2)cc1C | i | i | i | i
Cc1ccc(S(=O)(=O)Nc2ccccc2N2CCCCC2)cc1 | x | x | -20* | x
Oc1ccc2ccccc2c1N=Nc1ccccc1F | i | i | i | i
COc1ccc(S(=O)(=O)N2CCOCC2)cc1NC(=O)CN1C(=O)CN(C)C1=O | x | x | i | x
CCc1ccccc1NC(=O)CN1C(=O)c2ccccc2S1(=O)=O | i | i | i | i
Cc1nc2ccccc2n1CC(O)COc1ccc(Br)cc1 (stereo not given) | 25* | i | i | i
CN(CC(=O)Nc1ccc(F)cc1)CC(=O)N1CCCCCC1 | x | x | i | x
SMILES | ANO1 block | CHT allo act | TMEM16A act | CHT block
CCN(CC(=O)Nc1ccccc1C(F)(F)F)C(=O)c1ccc2[nH]c3c(c2c1)CC(C)CC3 (stereo not given) | i | i | i | i
CCN(CC)c1ccc(/C=C2\C(=O)N(c3nnc(C)c(=O)[nH]3)N=C2C)cc1 | i | i | -5.7* | i
c1ccc(CSc2nnc(-c3cccnc3)o2)cc1 | i | i | i | i
CSc1ccccc1OCc1cc(C(=O)N2CCC(Oc3cccnc3)CC2)no1 | 25* | i | i | i
O=C(Cn1c2[n+](c3ccccc31)CC(O)CS2)c1ccccc1 (stereo not given) | i | i | i | i
O=c1oc2ccccc2cc1-c1csc(NN=C2CCCCC2)n1 | i | i | i | i
CC1=NN(c2ccccc2)C(=O)C1C=Nc1ccccc1O (stereo not given) | i | i | i | -5.2*
Cc1ccnc(NS(=O)(=O)c2ccc(NS(=O)(=O)c3cc(Cl)ccc3Cl)cc2)n1 | i | i | -29* | i
COc1ccc(-c2cc(-c3ccccc3)c(C#N)c(S(C)=O)n2)cc1 (stereo not given) | i | i | -8.1* | i
COc1cccc(-c2nc(-c3ccccc3)c(-c3ccccc3)[nH]2)c1OCC(=O)O | i | i | i | -6.6*
COc1cc(/C=C(/C#N)c2nc3ccccc3[nH]2)ccc1OC(=O)c1ccco1 | i | i | -4.8* | i
CCN(c1ccc(NC(=O)CSc2ccc3c(c2)OCCO3)cc1)C(C)C | x | x | i | x
CCOc1ccccc1NC(=O)CN(c1ccc(OC)cc1OC)S(=O)(=O)c1ccccc1[N+](=O)[O-] | i | i | -5.2* | i
CN(CCCC(=O)N1CCCC(C(N)=O)C1)S(=O)(=O)c1ccc(F)cc1 (stereo not given) | i | i | i | i
Cc1cccc(Cn2nnc3ccccc32)c1O | i | i | i | i
CC1(c2ccc(OC(F)F)cc2)NC(=O)N(CC(=O)Nc2ccc3[nH]c(=O)[nH]c3c2)C1=O (stereo not given) | i | i | i | i
O=C(Nc1cc([N+](=O)[O-])c2[nH]c(=O)c3ccccc3c2c1)C(F)(F)F | x | x | i | x
Cc1ccc(C)c(Cn2c3ccccc3c3cnn(CC(=O)NCc4ccccn4)c(=O)c32)c1 | i | i | -7.2* | i
Cc1ccc(S(=O)(=O)Nc2nc(-c3ccc(F)cc3)cs2)cc1 | i | i | i | i
COC(=O)/C(=N/Nc1ccccc1)N1CCCc2ccccc21 | i | i | i | i
COc1ccc(/C=C\C(=O)O[C@@H]2C(O)C(O[C@@H]3OC(C)[C@H](O[C@@H]4OCC(O[C@H]5O[C@H](CO)[C@@H](O)C(O)C5O)C(O)C4O)C(O)C3O)[C@H](OC(=O)[C@]34CCC(C)(C)C[C@@H]3C3=CCC5[C@@]6(C)CC(O)C(O[C@@H]7OC(CO)C(O)[C@H](O)[C@H]7O)[C@@](C)(C(=O)O)C6CC[C@@]5(C)[C@]3(CO)CC4)O[C@H]2C)cc1 (stereo not given in full) | x | x | -32* | x
Cc1cccc(CCN2C(Nc3ccccc3)=NC[C@@H]2CC(C)C)c1 | i | i | -6.1* | i
Cc1ccc(C(=O)/C=C/c2cc(C#N)n(C)c2C)cc1 | i | i | i | i
CCc1ccc(/C=C2/SC(=S)N(CCC(=O)Nc3cccc(C(=O)O)c3)C2=O)cc1 | i | i | i | -5.9*
COC(=O)CCCn1c(C)cc(C(=O)CCl)c1C | i | i | i | i
O=C(O)C1CCCN1c1nc(C(F)(F)F)nc2ccccc12 (stereo not given) | i | i | i | i
CS(=O)(=O)c1ccc(C(=O)OCc2nnc(-c3ccccc3)o2)cc1[N+](=O)[O-] | x | x | -46* | x
CCOC(=O)c1cnn(-c2ccccc2)c1NC(=O)c1ccc(C)cc1 | 25* | i | i | i

Screens as filed in PubChem BioAssay.
